Experimental data: article PMC5540273 (PLoS ONE, 2017)
Several values for one entry are separate records, joined by “and”; a condition that tells them apart may be missing. Equal values may be shown once. Read-outs that look alike come from different tables or passages of the source.

Assays:
TAOK2 = conditions: concentration: 1 μM, replicates: in singlicate, n = 1
TAOK3 = conditions: concentration: 1 μM, replicates: in singlicate, n = 1
TBK1 = conditions: concentration: 1 μM, replicates: in singlicate, n = 1
TEC = conditions: concentration: 1 μM, replicates: in singlicate, n = 1
TESK1 = conditions: concentration: 1 μM, replicates: in singlicate, n = 1
TGFBR1 = conditions: n = 1
TGFBR2 = conditions: concentration: 1 μM, replicates: in singlicate, n = 1
TIE1 = conditions: concentration: 1 μM, replicates: in singlicate; n = 1
TIE2 = system: T1, TIE2; conditions: concentration: 1 μM, replicates: in singlicate; n = 1
T1 construct: gene TEK

TLK1 = conditions: concentration: 1 μM, replicates: in singlicate, n = 1
[1] = concentration: 1 μM, replicates: in singlicate
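Further: KINOMEscan kinase panel screen.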

Row | SMILES | %Inh (TAOK2) | %Inh (TAOK3) | %Inh (TBK1) | %Inh (TEC) | %Inh (TESK1) | %Inh (TGFBR1; [1]) | %Inh (TGFBR2) | %Inh (TIE1) | %Inh (TIE2) | %Inh (TLK1) | %Inh (TGFBR1; 1 µM) | %Inh (TAOK2; 1 µM) | %Inh (TAOK3; 1 µM) | %Inh (TBK1; 1 µM) | %Inh (TEC; 1 µM) | %Inh (TESK1; 1 µM) | %Inh (TGFBR1; concentration: 1 μM, replicates: in singlicate, 1 µM) | %Inh (TGFBR2; 1 µM) | %Inh (TLK1; 1 µM)
1 | O=C(Nc1n[nH]c2cc(-c3cccc(F)c3)ccc12)C1CC1 [SB-735464] | 32% | 8% | 10% | 0% | 17% | 5% | 0% | 0% | 16% | 16% | – | – | – | – | – | – | – | – | –
2 | c1ccc(-c2n[nH]cc2-c2ccnc3ccccc23)nc1 [GW271431] | 0% | 0% | 12% | 0% | 20% | – | 72% | 3% | 0% | 2% | 90.1% | – | – | – | – | – | – | – | –
3 | COc1ccc(Nc2ncc(C#N)c(Nc3ccccc3C(N)=O)n2)cc1N1CCN(C)CC1.Cl [GSK1558669] | 51% | 91.3% | 99.5% | 93.5% | 67% | 46% | 27% | 98.5% | 97.2% | 96.2% | – | – | – | – | – | – | – | – | –
4 | N#Cc1c(N2CCOCC2)sc(-c2ccn[nH]2)c1-c1ccc(Cl)cc1 | 0% | 0% | 12% | 12% | 0% | 19% | 0% | 0% | 5% | 11% | – | – | – | – | – | – | – | – | –
5 | Nc1nccc(-c2c(-c3ccc(F)cc3)ncn2C2CCN(CC(F)(F)F)CC2)n1 [SB-236560] | 0% | 0% | 0% | 8% | 0% | 32% | 6% | 25% | 0% | 11% | – | – | – | – | – | – | – | – | –
6 | CN(C1=C(c2ccccc2)C(=O)NC1=O)c1ccccc1 [SB-334860] | 0% | 0% | 29% | 7% | 67% | 26% | 0% | 0% | 5% | 20% | – | – | – | – | – | – | – | – | –
7 | O=c1cc(N2CCOCC2)nc2n(Cc3cccc(Cl)c3Cl)c(C3CC3)nn12 [GSK2358994] | 0% | 0% | 26% | 13% | 14% | 0% | 10% | 0% | 0% | 25% | – | – | – | – | – | – | – | – | –
8 | Cc1c(Cn2c(C)nn3c(=O)cc(N4CCOC(C)C4)nc23)cccc1C(F)(F)F (stereo not drawn) [GSK2344444] | 0% | 0% | 0% | 0% | 0% | 0% | 0% | 7% | 0% | 0% | – | – | – | – | – | – | – | – | –
9 | Cn1ccc2ncnc(Oc3ccc(NC(=O)Nc4ccncc4)c(Cl)c3)c21 | 0% | 0% | 22% | 0% | 0% | 10% | 0% | 0% | 5% | 0% | – | – | – | – | – | – | – | – | –
10 | NS(=O)(=O)c1cccc(-c2ccc3nccc(-c4cccc(S(N)(=O)=O)c4)c3c2)c1 [GW867253] | 31% | 6% | 15% | 0% | 7% | 0% | 0% | 5% | 0% | 3% | – | – | – | – | – | – | – | – | –
11 | NCC(NC(=O)c1cc(-c2cn[nH]c2)c(-c2ccnc3[nH]ccc23)s1)c1ccccc1.O=C(O)C(F)(F)F.O=C(O)C(F)(F)F (stereo not drawn) [GSK1325775] | 40% | 40% | 20% | 1% | 18% | 4% | 0% | 6% | 0% | 5% | – | – | – | – | – | – | – | – | –
12 | Cl.Cl.Cl.Fc1ccc(-c2ncn(C3CCNCC3)c2-c2ccnc(Nc3ccccc3)n2)cc1 [SB-238039] | – | – | – | – | – | – | – | 0% | 0% | – | – | 78% and 0% | 91.5% and 57% | 36% and 0% | 12% and 0% | 8% and 0% | 61% and 29% | 16% and 12% | 4% and 19%
13 | Cc1nnc(-c2ccc(C)c(-c3ccc(C(=O)Nc4ccc(NS(C)(=O)=O)cc4)cc3)c2)o1 [GW702865] | 0% | 0% | 10% | 0% | 11% | 0% | 0% | 0% | 0% | 0% | – | – | – | – | – | – | – | – | –
14 | Fc1ccc(-c2ncn(CCCN3CCOCC3)c2-c2cccnc2)cc1 [SB-211743] | 34% | 0% | 43% | 9% | 5% | 26% | 12% | 9% | 0% | 0% | – | – | – | – | – | – | – | – | –
15 | O=c1cc(N2CCOCC2)nc2n(Cc3cccc(C(F)(F)F)c3)ccn12 [GSK2297543] | 0% | 0% | 24% | 0% | 18% | 0% | 0% | 0% | 0% | 12% | – | – | – | – | – | – | – | – | –
